Bioassay records deposited in PubChem BioAssay by National Center for Advancing Translational Sciences (NCATS).
Sampled rows, rich in hits. Any-hit rate of the full collection: about 0.35%.
Apoferritin bind – candidate novel general anesthetic via apoferritin binding | 350,000 tested, 0.074% active | P02791 | Potency, µM (doses to about 77.5 µM), for the others: top-dose activity change, negative = displacement, usual class: inhibitors | apoferritin/1-aminoanthracene competitive binding, fluorescence; note: potency is the fitted concentration of half-maximal effect; % is set by controls: 0 for no effect and ±100 for the full control effect; nearly all actives have a fitted effect of over 20% in size
Target sequence (P02791 2-175 limits assumed): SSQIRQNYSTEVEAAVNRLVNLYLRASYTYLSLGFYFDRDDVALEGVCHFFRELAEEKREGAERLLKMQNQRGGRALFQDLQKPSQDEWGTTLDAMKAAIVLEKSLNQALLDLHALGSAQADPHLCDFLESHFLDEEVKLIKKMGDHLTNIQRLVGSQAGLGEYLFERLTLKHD
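10 uM apoferritin + 50% sat. 1-AMA, PBS; cpd 10 min RT; Ex380/Em535 endpoint; normalized to free probe vs complex; 4-param Hill fit; propofol titration as pos. ctrl.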
RGS4 inh – blocks human RGS4-accelerated GTP hydrolysis. Transcreener GDP fluorescence polarization, RGS4-accelerated GTP hydrolysis. Potency, µM (series often up to 114 µM), inactives show at the highest dose activity change, negative = inhibition, usual class: inhibitors. 390,000 tested, 0.039% active. AID 504845; note: potency is the fitted concentration of half-maximal effect; % is set by controls: 0 for no effect and ±100 for the full control effect; nearly all actives have a fitted effect of over 75% in size
Target sequence (P49798 whole entry, looked up): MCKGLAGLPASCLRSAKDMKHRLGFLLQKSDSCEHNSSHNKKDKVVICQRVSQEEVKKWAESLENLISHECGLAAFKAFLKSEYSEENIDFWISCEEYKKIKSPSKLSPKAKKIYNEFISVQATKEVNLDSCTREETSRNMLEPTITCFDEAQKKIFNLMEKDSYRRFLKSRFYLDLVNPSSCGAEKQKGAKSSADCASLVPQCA
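MLSMR compounds (23 nl, pin-transferred) preincubated 10 min at room temperature with a 500nM (2x) first reagent, then RGS4 at 900nM (2x) plus Transcreener GDP mix added; fluorescence polarization (620/688 nm) read before and after 90 min at 30 °C.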
AT treatment – potential ataxia-telangiectasia treatments restoring KAP-1 phosphorylation; F2112 A-T fibroblasts, KAP-1 phosphorylation AlphaLISA; neocarzinostatin DNA damage 30 min before lysis; 320,000 tested, 0.19% active; Potency, µM (doses to about 57.5 µM), without a hit: at the highest dose activation, hits mostly activators; note: potency is the fitted concentration of half-maximal effect; % of control where 0% means no effect; nearly all actives have a fitted effect of over 45% in size
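hTERT-immortalized A-T patient fibroblasts (F2112), 500 cells/well in OPTI-MEM, 1% FBS, got compounds for 60 min, then NCS for 30 min at 37C. Lysates were then assayed for phospho-KAP-1 by AlphaLISA (anti-pKAP1 donor, anti-KAP1 acceptor beads), 6 hr at 25C.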
LDHA block – LDHA (human) enzyme inhibition; P00338; 480,000 tested, 0.15% active; activity change, % (values are at about 110 or 230 µM); purified LDHA, NADH/diaphorase-resazurin fluorescence; stronger effect = lower value; in the data active = activity change below about -30%; inconclusive = mostly about -25% to -30%;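 note: plate controls were DMSO wells for no effect and wells without enzyme for full effect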
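Resorufin fluorescence (ex540/em590), read at 0 and 20 min after diaphorase/resazurin addition, reports the NADH left after a 5 min room-temperature reaction of 2 nM human LDH5 with 0.06 mM NADH and 0.2 mM pyruvate.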
* marks the source's active call; other numbers are inactive results; ! = repeats disagree; [ ] = dose if it differs, or a comment. Unless noted, calls come from the whole dose curve; as a rule, active = well fitted curve in the direction sought with a large enough effect; inconclusive = small, poorly fitted or top-dose-only effect, or another doubt; inactive = no such curve, though single readings can be large; an effect the other way counts as inactive or inconclusive.

Screening COc1ccc(-c2cc(C(=O)Nc3cccc(Cl)c3)no2)cc1 returned Apoferritin bind 3%, RGS4 inh 23%, AT treatment 10µM* and LDHA block -4.
Screening CCCS(=O)(=O)N1CCN(CC2CC=CCC2)CC1 (stereo not drawn) returned Apoferritin bind -9%, RGS4 inh 29%, AT treatment 8% and LDHA block -31*.
COc1ccc(CN(C)[C@H]2C[C@H]3c4[nH]c5ccccc5c4CCN3C[C@H]2[C@H](C)O)cc1 was read as LDHA block -30*.
Screening COc1ccc(CCn2c(S)nc3ccccc3c2=O)cc1 returned Apoferritin bind 6%, RGS4 inh -19%, AT treatment 1.8µM* and LDHA block 1.
COc1cc(/C=C2\S/C(=N/S(=O)(=O)c3ccc(C)cc3)NC2=O)c([N+](=O)[O-])cc1OC was read as Apoferritin bind 60%, RGS4 inh -15%, AT treatment -5% and LDHA block 0.
O=C(NC(=S)NC1CCN(Cc2ccccc2)CC1)c1ccc(F)cc1 was read as Apoferritin bind -11%, RGS4 inh -17%, AT treatment 1.4µM* and LDHA block -2.
O=C(CCc1ncc(-c2ccc(Cl)cc2)o1)Nc1cc(F)cc(F)c1 was read as LDHA block 1.
`COC(=O)c1ccc(NC(=O)CN(CCc2ccccc2)S(=O)(=O)c2ccc(OC)cc2)cc1` gave Apoferritin bind 83%, RGS4 inh 1% and LDHA block 0.
C[C@H]1CN([C@@H](C)CO)C(=O)c2cc(Br)cnc2O[C@@H]1CN(C)C(=O)CN(C)C was read as LDHA block -37*.
CCCCCCCOC(=O)c1c(C)oc2ccc(NS(=O)(=O)c3cccs3)cc12 was read as LDHA block 13.
Screening O=C(c1cccnc1)N1CCN(Cc2cccc(Br)c2)CC1 returned Apoferritin bind -7%, RGS4 inh 22%, AT treatment -3% and LDHA block -20.
`Cc1ccc2[nH]c(C)c(C(O)CN3CCC(Cc4ccccc4)CC3)c2c1` (stereo not drawn) gave LDHA block 5.
For Cc1cccc(-c2nc3n(CC(=O)N4CCC(C)CC4)c(C)cc(=O)n3n2)c1 the results were LDHA block 7.
O=C(c1ccccc1)c1ccc(OCCOCCN2CCN(Cc3ccccc3)CC2)cc1 was read as Apoferritin bind -13%, RGS4 inh 5%, AT treatment -5% and LDHA block inconclusive.
For COC(=O)N1C(=O)[C@@](c2ccccc2)(C2CCCC2)N1C(=O)OC the results were Apoferritin bind -15%, RGS4 inh -5%, AT treatment 25µM* and LDHA block -4.
`O=C(Cn1nc(-c2ccccc2)ccc1=O)NCc1ccc(F)cc1` gave Apoferritin bind inconclusive, RGS4 inh 5%, AT treatment 0% and LDHA block -6.
For CN(C)CCCN(CCCN(C)C)C(=S)Nc1ccc(S(=O)(=O)N2CCOCC2)cc1 the results were Apoferritin bind -3%, RGS4 inh -3%, AT treatment 18µM* and LDHA block -4.
For CCCN1C(=O)c2ccccc2NC1c1ccc(OC)c(COc2ccc([N+](=O)[O-])c(C)c2)c1 (stereo not drawn) the results were RGS4 inh 8% and LDHA block -59*.
Cc1oc2ccc(OCc3ccc(Br)cc3)cc2c1C(=O)O was read as Apoferritin bind -4%, RGS4 inh 1%[56.9 µM], AT treatment 3.5µM* and LDHA block -9.
`Nc1nc(Cl)nc2c1ncn2[C@@H]1O[C@H](COP(=O)(O)OP(=O)(O)OP(=O)(O)O)[C@@H](O)[C@H]1O` gave RGS4 inh 0.53µM*.
COc1ccccc1NC(=O)c1cc2c(=O)n3ccccc3nc2n1Cc1ccccc1 was read as LDHA block -2.
Screening CSC1=C(C#N)C(c2ccccc2C)C(C#N)=C(N)N1 (stereo not drawn) returned Apoferritin bind -22%, RGS4 inh 7%, AT treatment 0% and LDHA block -36*.
Screening COc1ccccc1-n1cc(C(=O)NCC(=O)N2CCN(c3ccccn3)CC2)c2ccccc2c1=O returned Apoferritin bind -15%, RGS4 inh 31%, AT treatment 22µM* and LDHA block -11.
`CCn1nc(C)c(/C=N/NC(=O)Cn2cncn2)c1C` gave Apoferritin bind 11%, RGS4 inh 4%, AT treatment 3.2µM* and LDHA block 2.
Screening O=C(O)c1ccccc1OCc1cn2ccccc2n1 returned LDHA block 0.
COc1ccc2sc(-c3ccc(N(C)C)cc3)c(C#CCCO)c2c1 was read as RGS4 inh -12%, AT treatment 25µM* and LDHA block 0.
`CC(C)COc1ccc(C(=O)Nc2nonc2-c2ccc(OC(C)C)cc2)cc1` gave LDHA block -30*.
Clc1ccc(CN2CC[C@H]3C=CCc4cccc(c43)C2)cc1 was read as RGS4 inh -19%, AT treatment 35µM* and LDHA block 5.
`COc1ccc(OC)c2c1cc(C(=O)NCCC(=O)Nc1ccc3c(c1)OCCO3)n2C` gave LDHA block -5.
CC(C)Oc1ccc(C(=O)Nc2nonc2-c2ccc(OC(C)C)cc2)cc1 was read as Apoferritin bind -3%, RGS4 inh 5% and LDHA block -3.
For N#CCCN(C(=O)Cn1nc(C(=O)O)c2ccccc2c1=O)c1ccccc1 the results were Apoferritin bind 0%, RGS4 inh -12%, AT treatment -1% and LDHA block -32*!.
For CCOc1cc(/C=C/c2ncc(C(=O)O)s2)cc(Cl)c1OC the results were LDHA block 0.
Screening Nc1nnc(CC(=O)N/N=C/c2cc([N+](=O)[O-])cc(Br)c2O)s1 returned Apoferritin bind -22%, RGS4 inh inconclusive, AT treatment 2% and LDHA block -86*.
